The campaign covered roughly 2,400 compounds. About 580 (24%) were called active. A selection follows. A number with no mark means an inactive call.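 The calls were made as follows: active = activity change at or above the mean plus 3 SD of buffer wells without dofetilide, per plate; inactive = the rest.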
These molecules were tested against Potassium voltage-gated channel subfamily KQT member 2 (Rattus norvegicus) (UniProt O88943) (assay: rat KCNQ2 channel activation by compounds alone, confirmation, counter-screen for hERG block protector project, cell-based, CHO, FluxOR thallium flux (AID 1942;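 also: normalized value minus buffer-control mean plus three SD of buffer wells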)). Conditions: CHO-KCNQ2 cells, FluxOR thallium flux fluorescence; at 10 µM; stronger effect = higher value.
Potassium voltage-gated channel subfamily KQT member 2 (Rattus norvegicus), sequence (O88943 whole entry, looked up): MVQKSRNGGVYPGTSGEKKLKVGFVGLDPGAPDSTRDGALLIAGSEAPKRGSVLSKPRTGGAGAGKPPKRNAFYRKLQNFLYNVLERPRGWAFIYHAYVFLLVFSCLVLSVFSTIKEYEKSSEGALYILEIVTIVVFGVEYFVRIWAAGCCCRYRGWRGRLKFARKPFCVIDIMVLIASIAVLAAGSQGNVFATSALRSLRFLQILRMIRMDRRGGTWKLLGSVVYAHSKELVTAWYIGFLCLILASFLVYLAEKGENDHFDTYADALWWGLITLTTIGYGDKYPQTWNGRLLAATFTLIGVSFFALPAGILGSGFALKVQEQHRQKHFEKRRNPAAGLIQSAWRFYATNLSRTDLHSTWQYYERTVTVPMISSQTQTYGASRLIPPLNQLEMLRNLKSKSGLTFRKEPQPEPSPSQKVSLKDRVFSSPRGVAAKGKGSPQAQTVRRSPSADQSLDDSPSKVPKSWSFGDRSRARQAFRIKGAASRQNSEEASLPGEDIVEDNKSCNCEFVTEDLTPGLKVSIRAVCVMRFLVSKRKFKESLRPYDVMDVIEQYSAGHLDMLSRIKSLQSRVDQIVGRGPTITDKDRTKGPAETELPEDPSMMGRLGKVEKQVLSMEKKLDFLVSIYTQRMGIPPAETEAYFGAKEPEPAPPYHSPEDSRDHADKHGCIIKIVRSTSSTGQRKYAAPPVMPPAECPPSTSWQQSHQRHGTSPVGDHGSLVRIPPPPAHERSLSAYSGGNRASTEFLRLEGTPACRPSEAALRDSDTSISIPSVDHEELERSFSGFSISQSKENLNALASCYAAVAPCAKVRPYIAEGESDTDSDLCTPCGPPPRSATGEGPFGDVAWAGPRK
With `O=C(COC(=O)C1C2CC3OC(=O)C1C3C2)Nc1ccc(Cl)cc1` (stereo not drawn) the activity change, less the hit threshold was -17.9%.
For `CCNC(=S)N/N=C1\C(=O)c2cccc3cccc1c23`, the activity change, less the hit threshold was -4%.
In the case of `CC1CCN(C(=S)NC(=O)c2ccc(C(C)(C)C)cc2)CC1`, the activity change, less the hit threshold is reported as 10.7% (active).
`CSCC[C@H](NC(=O)Nc1ccc(C)cc1C)C(=O)O` was tested, and the activity change, less the hit threshold was -12%.
Work on `O=c1[nH]n2c(=O)c3c([nH]c2c1N=Nc1ccccc1)CCC3` yielded an activity change, less the hit threshold of -11.6%.
With `CCC1CCCCN1C(=S)NC(=O)c1cccc([N+](=O)[O-])c1` (stereo not drawn) the activity change, less the hit threshold was 24% (active).
`COC(=O)CSc1nc2c(c(-c3ccc(C)o3)c1C#N)CCCC2` was tested, and the activity change, less the hit threshold was 7.4% (active).
`COc1cc(Cl)cc(C(c2c(C(=O)O)[nH]c3ccccc23)c2c(C(=O)O)[nH]c3ccccc23)c1O` showed an activity change, less the hit threshold of -20.1%.
With `Cc1cc(S(=O)(=O)NCC(C)C)ccc1OCC(=O)NCc1ccccn1` the activity change, less the hit threshold was -21.1%.
With `Cc1ccc(NC2=CC(=O)OC(C)C2)cc1` (stereo not drawn) the activity change, less the hit threshold was -17.3%.
With `Cn1nc(C(=O)Nc2ccc3c(c2)OCO3)c2ccccc2c1=O` the activity change, less the hit threshold was -16.1%.
For `COc1ccc(C2N=C(c3ccccc3)C(C)(C)N2O)cc1` (stereo not drawn), the activity change, less the hit threshold was -18.6%.
In the case of `CN(C)S(=O)(=O)c1cc(NC2CC(=O)N(c3ccc(F)cc3)C2=O)ccc1Cl` (stereo not drawn), the activity change, less the hit threshold is reported as -7.3%.
`Cc1cc(C)c(Cn2c3ccccc3c3cnn(CC(=O)NCc4ccccn4)c(=O)c32)c(C)c1` was tested, and the activity change, less the hit threshold was -12.3%.
Molecule `O=C1CSC(=S)N1/N=C/c1cc(Br)ccc1O` has an activity change, less the hit threshold of -6.3%.
Work on `Cc1ccc(NC(=O)C2C3CCC(O3)C2C(=O)O)cc1C` (stereo not drawn) yielded an activity change, less the hit threshold of -2.7%.
`COc1ccc(C)cc1NC(=O)C(=O)NNC(=O)c1ccco1` was tested, and the activity change, less the hit threshold was 73.2% (active).
`CCOC(=O)c1c(C)cccc1OCC(N)=O` showed an activity change, less the hit threshold of -12.7%.
`CCOc1ccc(CC(C(N)=O)C(N)=O)cc1` showed an activity change, less the hit threshold of -21.3%.
Molecule `O=C(N1CCOCC1)N1CCC(c2nc(-c3ccc(S(=O)(=O)N4CCOCC4)cc3)no2)CC1` has an activity change, less the hit threshold of -23.6%.
`O=C(NCCOC(=O)c1ccc([N+](=O)[O-])cc1)c1cccnc1` was tested, and the activity change, less the hit threshold was -12.2%.
With `S=c1nc[nH]c2c1sc1nc(N3CCOCC3)c3c(c12)CCCC3` the activity change, less the hit threshold was 43.5% (active).
In the case of `CCC1(c2ccc(Cl)cc2)NC(=S)N(c2ccc(C)cc2)N1` (stereo not drawn), the activity change, less the hit threshold is reported as 83.8% (active).
Work on `FC(F)c1nnc2c(Cl)cc(C(F)(F)F)cn12` yielded an activity change, less the hit threshold of -8%.
Molecule `Fc1ccc(N2CCN(c3ccc4c(C(F)(F)F)cc(C(F)(F)F)nc4n3)CC2)cc1` has an activity change, less the hit threshold of -19.8%.
`CCCn1c(=S)[nH]c2ccc(C(F)(F)F)cc21` was tested, and the activity change, less the hit threshold was -3.6%.
With `CCCOc1ccc(C(=O)N(CC(C)C)c2c(N)n(Cc3ccccc3)c(=O)[nH]c2=O)cc1` the activity change, less the hit threshold was -17.9%.
For `O=C(CSCc1cnn(-c2ccccc2)c1-n1cccc1)NCc1cccnc1`, the activity change, less the hit threshold was -9%.
For `Cc1ccc(NN=Nc2nc3c([nH]2)c(=O)n(C)c(=O)n3C)cc1`, the activity change, less the hit threshold was -16.4%.
`Cc1cccc(NC(=S)c2nc3ccccc3s2)c1` gave an activity change, less the hit threshold of -23.6%.
For `O=C(Nc1ccccc1C(=O)O)c1cncc(Br)c1`, the activity change, less the hit threshold was -3%.
`Cc1ccc(CS(=O)(=O)c2ncc(Cl)c(C(=O)Nc3nnc(C)s3)n2)cc1` showed an activity change, less the hit threshold of -0.8%.
For `Clc1cccc(OCCCN2CCCC2)c1Cl`, the activity change, less the hit threshold was -9.5%.
In the case of `CN(C1=C(NC(=O)c2ccccc2)C(=O)c2ccccc2C1=O)C1CCS(=O)(=O)C1` (stereo not drawn), the activity change, less the hit threshold is reported as -3.2%.
Work on `COc1ccc(CCNC(=O)c2ccc3c(c2)OCO3)cc1` yielded an activity change, less the hit threshold of -18%.
Molecule `COc1ccc(S(=O)(=O)Nc2cccc(-n3cnnn3)c2)cc1` has an activity change, less the hit threshold of -11.2%.
For `CCn1c(=S)[nH]c2c(c1=O)C(C)(C)Cc1ccccc1-2`, the activity change, less the hit threshold was 35.3% (active).
`CC(C)(C)c1ccc(C(=O)NC(=S)N2CCCC2)cc1` showed an activity change, less the hit threshold of -7.6%.
`Cc1ccc(C(=O)CC(=O)c2cccc(F)c2)c(O)c1` showed an activity change, less the hit threshold of -14.8%.
`O=C1c2ccccc2C(=O)N1Cc1ccco1` showed an activity change, less the hit threshold of -11.8%.
With `Cc1ccc(-c2nc3ccc(Cl)cc3c(=O)n2O)cc1` the activity change, less the hit threshold was 104% (active).
`O=C1CC(c2ccco2)CC2=C1C1c3ccccc3C(=O)N1c1ccccc1N2` (stereo not drawn) gave an activity change, less the hit threshold of -4.8%.
`COc1ccc(C(=O)NN/C(C)=C/C(=O)c2ccccc2)cc1` gave an activity change, less the hit threshold of -25.7%.
`CC1CN(C(=S)NC(=O)c2ccc(Cl)cc2)CC(C)O1` (stereo not drawn) gave an activity change, less the hit threshold of -3.2%.
In the case of `COc1ccc(C(=O)CC(=O)C(=O)Nc2ccccc2OC)cc1`, the activity change, less the hit threshold is reported as -10.2%.
With `CC(=O)CSc1ncnc2sc3c(c12)CCC(C)C3` (stereo not drawn) the activity change, less the hit threshold was 89.9% (active).
`Cc1ccc(C(=O)NC(=S)N(C)Cc2ccccc2)cc1` was tested, and the activity change, less the hit threshold was 7.1% (active).
`O=C(/C=C/c1ccccc1Cl)c1ccccc(=O)c1O` was tested, and the activity change, less the hit threshold was 30.9% (active).
For `O=C(Nc1nnc(-c2ccc3c(c2)CCCC3)o1)c1ccc(Cl)cc1Cl`, the activity change, less the hit threshold was 30.2% (active).
For `O=c1[nH]c2ccc(S(=O)(=O)NCc3ccccc3)cc2[nH]1`, the activity change, less the hit threshold was -14%.
`Cc1cc(C)c(S(=O)(=O)c2ccccc2)c(OC(=O)c2c(F)cccc2Cl)n1` gave an activity change, less the hit threshold of -22%.
Molecule `Cc1cc(S(=O)(=O)N2CCOCC2)ccc1OCC(=O)NCc1ccco1` has an activity change, less the hit threshold of -12.9%.
Work on `CC(C)Oc1cc(S(=O)(=O)N2CCCCC2)ccc1N` yielded an activity change, less the hit threshold of -15.7%.
Molecule `Cc1oc(-c2cccs2)nc1CN1CCC(C(=O)N2CCCC2)CC1` has an activity change, less the hit threshold of -17.4%.
`O=c1c2ccc(Cl)cc2[nH]c(=S)n1CCC1=CCCCC1` was tested, and the activity change, less the hit threshold was 9.4% (active).
For `COc1ccc(-c2csc(NC(=S)NC(=O)c3cccs3)n2)cc1OC`, the activity change, less the hit threshold was -5.3%.
In the case of `O=C(COc1ccccc1Cl)NC(=S)Nc1ccccc1N1CCCC1`, the activity change, less the hit threshold is reported as -15.7%.
For `O=c1c2cc(Cl)ccc2nc(-c2ccc(Cl)c(Cl)c2)n1O`, the activity change, less the hit threshold was 127% (active).
With `COC(=O)c1sccc1NS(=O)(=O)c1ccc(F)cc1F` the activity change, less the hit threshold was -1.9%.
For `CCOC(=O)c1c(NS(=O)(=O)Cc2ccccc2)sc2c1CCCC2`, the activity change, less the hit threshold was 32.5% (active).
In the case of `O=C(Nc1cccnc1)c1ccc(COc2ccccc2Br)o1`, the activity change, less the hit threshold is reported as -13.5%.
With `O=C1c2ccccc2NC(c2ccc(Br)s2)N1O` (stereo not drawn) the activity change, less the hit threshold was 70.9% (active).
Work on `Cc1cc(C(=O)NNC(=O)c2cccs2)nn1C(C)(C)C` yielded an activity change, less the hit threshold of -14.9%.
Molecule `CCc1noc(C)c1C(=O)N1CCCC(N2CCN(c3ccccc3F)CC2)C1` (stereo not drawn) has an activity change, less the hit threshold of -14.7%.
`Cc1cc(NC(=O)CSc2ccc(-c3ccc(F)cc3)nn2)no1` showed an activity change, less the hit threshold of -18.3%.
`S=c1[nH]c2cc(Cl)ccc2s1` was tested, and the activity change, less the hit threshold was 106% (active).
Molecule `COc1cc(NC(=O)CCCOc2ccc(Cl)cc2Cl)c(C(=O)O)cc1OC` has an activity change, less the hit threshold of -18.7%.
In the case of `O=C(NC(=S)Nc1ccccc1)c1ccc(Br)o1`, the activity change, less the hit threshold is reported as 3.3% (active).
For `CC(=O)c1ccc2c(c1)OCCOCCOCCO2`, the activity change, less the hit threshold was -20.1%.
Work on `COc1ccc(N2CCN(CC(O)COc3ccc(F)cc3)CC2)cc1` (stereo not drawn) yielded an activity change, less the hit threshold of -24.2%.
`CC1CCC(n2c(=S)[nH]c3ccccc3c2=O)CC1` (stereo not drawn) was tested, and the activity change, less the hit threshold was 47.8% (active).
In the case of `CCOC(=O)N/N=C/C=C/c1ccccc1[N+](=O)[O-]`, the activity change, less the hit threshold is reported as 5.2% (active).
`O=[N+]([O-])c1ccc(O)c2ncccc12` was tested, and the activity change, less the hit threshold was 22.1% (active).
`CCC1(C)Cc2c(sc3nc(SC)[nH]c(=S)c23)CO1` (stereo not drawn) was tested, and the activity change, less the hit threshold was 101% (active).
`CCOC(=O)N1CCN(C(=O)CN(c2ccc(OCC)cc2)S(C)(=O)=O)CC1` was tested, and the activity change, less the hit threshold was -17.4%.
Molecule `C/C(=N\O)C1CC(CC(=O)O)C1(C)C` (stereo not drawn) has an activity change, less the hit threshold of -14.4%.
With `CCOc1ccc2[nH]c(=O)c(CN(Cc3ccc(C)cc3)C(=O)N3CCCC3)cc2c1` the activity change, less the hit threshold was -12.4%.
Work on `CCCn1c(SCC(=O)Nc2nc(-c3ccc(OC)cc3)cs2)nc2c1c(=O)n(C)c(=O)n2C` yielded an activity change, less the hit threshold of -16.4%.
`COc1ccc(/C=N/NC(=O)C(=O)N2CCCC2)cc1` gave an activity change, less the hit threshold of -5%.
`CC(C)C(=O)Nc1cccc(C(=O)Nc2ccccc2C(=O)O)c1` gave an activity change, less the hit threshold of -17.8%.
`OC(CNCC(c1ccc(Cl)cc1Cl)c1c[nH]c2ccccc12)c1ccccc1` (stereo not drawn) was tested, and the activity change, less the hit threshold was -43.4%.
With `COCCNC(=O)C(c1ccncc1)N(C(=O)Cn1nnc2ccccc21)c1ccc(OC)cc1` (stereo not drawn) the activity change, less the hit threshold was -20.7%.
`CCCCC(CC)CNC(=O)Cn1c(=S)[nH]c2ncccc2c1=O` (stereo not drawn) showed an activity change, less the hit threshold of -9.7%.
In the case of `Cc1ccc(Oc2ccc(OCC(=O)NC(CC(C)C)C(=O)O)cc2)cc1` (stereo not drawn), the activity change, less the hit threshold is reported as -14.9%.
In the case of `Cc1cc(S(=O)(=O)Nc2ccc(C(=O)N3CCN(C(=O)c4ccco4)CC3)cc2)ccc1F`, the activity change, less the hit threshold is reported as 3.4% (active).
With `C/C(=N\Nc1nc2ccccc2nc1C)c1ccccc1O` the activity change, less the hit threshold was 7.3% (active).
With `O=C1NC(=O)/C(=C/c2cc3c(cc2Br)OCO3)S1` the activity change, less the hit threshold was -28.6%.
`O=[N+]([O-])C1=CC=C2C(=NC3(CCCCC3)N2O)C1=NC1CCCCC1` gave an activity change, less the hit threshold of -27.4%.
Work on `COc1ccc(C(=O)NNC(=O)C(=O)NC2CCCCC2)cc1` yielded an activity change, less the hit threshold of -1.7%.
Work on `CCCc1nc(SCC(=O)Nc2cc(C)on2)c2ccccc2n1` yielded an activity change, less the hit threshold of -19.7%.
Molecule `C=Cc1ccc(Cn2c(=O)n(CCCOC)c(=O)c3sccc32)cc1` has an activity change, less the hit threshold of -28.9%.
With `Cc1cccc(NC(=S)NC(=O)c2ccc(Br)o2)c1C` the activity change, less the hit threshold was 12.7% (active).
For `O=C(NC(=S)Nc1nc2ccc(F)cc2s1)c1ccco1`, the activity change, less the hit threshold was 59.7% (active).
For `Cc1ccc(F)cc1CNC(=O)C1CCC(=O)N(C2CC2)C1` (stereo not drawn), the activity change, less the hit threshold was -13.7%.
In the case of `O=C(COC(=O)C1CCC(=O)N1)Nc1ccc(Oc2ccccc2)cc1` (stereo not drawn), the activity change, less the hit threshold is reported as -11%.
`CCC(c1nnc(SCC(=O)NCCc2ccc(Cl)cc2Cl)o1)N(C)C` (stereo not drawn) gave an activity change, less the hit threshold of -31.5%.
With `O=C(COc1ccc2c3c(c(=O)oc2c1)CCC3)NCC1CCC(C(=O)O)CC1` (stereo not drawn) the activity change, less the hit threshold was -17.1%.
`Cc1cc(C)cc(OCc2nnc(SCC(=O)Nc3ccccc3)o2)c1` showed an activity change, less the hit threshold of -16.8%.
